Source: ChEMBL document CHEMBL3988442, “University of Dundee, Small-Polar-MMV Screening Library” (2021)
For some assays here: Entries with a potency or affinity are not part of this list.

Legend:
Design in all cases: scale not given: direction of the effect not stated beside the values
[1] = molecular target: Protein translocase subunit SecA (Escherichia coli (strain K12)) (UniProt P10408); experiment: Assay to Identify E. coli SecA ATPase Inhibitors; assay type: functional; details: 30 µM
[2] = molecular target: T1, Ubiquitin-activating enzyme e1, putative (Leishmania donovani (strain BPK282A1)) (UniProt E9BSI1); experiment: Leishmania donovani Ubiquitin Activating Enzyme (LdE1); assay type: functional; details: 30 µM
T1 sequence (whole entry): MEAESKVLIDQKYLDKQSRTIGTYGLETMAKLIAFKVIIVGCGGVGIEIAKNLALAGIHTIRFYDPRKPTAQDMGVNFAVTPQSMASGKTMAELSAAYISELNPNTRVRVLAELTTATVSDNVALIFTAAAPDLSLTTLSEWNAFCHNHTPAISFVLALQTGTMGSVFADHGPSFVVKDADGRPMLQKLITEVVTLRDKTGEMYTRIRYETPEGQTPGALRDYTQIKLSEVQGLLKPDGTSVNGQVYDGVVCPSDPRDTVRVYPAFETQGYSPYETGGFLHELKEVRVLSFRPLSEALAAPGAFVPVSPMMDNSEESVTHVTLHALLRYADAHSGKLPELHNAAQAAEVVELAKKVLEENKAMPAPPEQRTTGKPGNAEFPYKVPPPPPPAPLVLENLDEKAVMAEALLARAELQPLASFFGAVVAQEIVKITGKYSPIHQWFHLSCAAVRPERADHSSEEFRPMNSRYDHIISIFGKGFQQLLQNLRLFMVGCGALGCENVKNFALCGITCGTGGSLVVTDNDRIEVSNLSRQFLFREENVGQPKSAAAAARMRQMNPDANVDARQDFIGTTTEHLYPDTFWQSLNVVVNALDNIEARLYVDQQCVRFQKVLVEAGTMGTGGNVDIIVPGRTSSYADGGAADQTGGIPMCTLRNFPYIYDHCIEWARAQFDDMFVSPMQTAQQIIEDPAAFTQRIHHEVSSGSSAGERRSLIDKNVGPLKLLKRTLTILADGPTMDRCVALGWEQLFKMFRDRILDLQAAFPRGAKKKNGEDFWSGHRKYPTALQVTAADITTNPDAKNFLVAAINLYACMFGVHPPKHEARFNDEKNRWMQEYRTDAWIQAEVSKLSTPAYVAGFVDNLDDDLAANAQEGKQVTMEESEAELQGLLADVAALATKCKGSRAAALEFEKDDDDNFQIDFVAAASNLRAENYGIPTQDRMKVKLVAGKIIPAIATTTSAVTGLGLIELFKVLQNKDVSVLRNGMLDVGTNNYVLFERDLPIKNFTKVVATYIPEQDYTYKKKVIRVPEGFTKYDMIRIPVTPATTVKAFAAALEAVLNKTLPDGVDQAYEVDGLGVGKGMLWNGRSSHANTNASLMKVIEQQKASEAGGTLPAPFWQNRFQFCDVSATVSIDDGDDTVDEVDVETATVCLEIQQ

[3] = molecular target: AMP-activated protein kinase, AMPK (Homo sapiens) (UniProt P54646+O43741+P54619+Q9UGJ0+Q9Y478+Q13131+Q9UGI9); experiment: AMP-dependent Kinase enzyme assay. An in vitro enzyme assay that detects ADP turnover that is directly proportional to AMPK activity. This uses naive AMPK that is activated during the assay with MK-8722; assay type: functional; details: 30 µM
[4] = molecular target: Sialic acid-binding Ig-like lectin 9 (Homo sapiens) (UniProt Q9Y336); experiment: Hs-Siglec9 ALPHAscreen SOP 20170721; details: 10 µM
Trypanosoma cruzi = experiment: Trypanosoma cruzi phosphomannomutase and mannose-1-phosphate guanylyltransferase assay; assay type: functional; details: 10 µM
[5] = molecular target: T2, Arginase-2, mitochondrial (Homo sapiens) (UniProt P78540); experiment: in vitro enzyme assay to detect the production of urea directly proportional to the activity of Arginase II; assay type: functional; details: 33.3 µM; further: in the data most compounds retested in dose-response had high values
T2 sequence (whole entry): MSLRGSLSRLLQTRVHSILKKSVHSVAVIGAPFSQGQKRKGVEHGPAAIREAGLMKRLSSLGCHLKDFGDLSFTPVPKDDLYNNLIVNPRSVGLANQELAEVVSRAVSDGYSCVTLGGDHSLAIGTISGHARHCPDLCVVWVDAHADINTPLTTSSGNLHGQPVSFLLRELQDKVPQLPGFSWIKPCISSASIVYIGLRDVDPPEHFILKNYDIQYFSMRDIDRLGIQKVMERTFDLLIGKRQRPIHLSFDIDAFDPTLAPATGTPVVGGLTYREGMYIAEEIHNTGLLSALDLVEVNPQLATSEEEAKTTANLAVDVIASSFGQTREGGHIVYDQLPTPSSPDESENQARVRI

[6] = molecular target: T3, Proteasome subunit beta (Trypanosoma cruzi) (UniProt O96673); experiment: Trypanosoma cruzi proteasome chymotrypsin-like activity (TcProtChymo) assay.; further: in the data most compounds retested in dose-response had high values; assay type: functional; details: 9.37 µM
T3 sequence (whole entry): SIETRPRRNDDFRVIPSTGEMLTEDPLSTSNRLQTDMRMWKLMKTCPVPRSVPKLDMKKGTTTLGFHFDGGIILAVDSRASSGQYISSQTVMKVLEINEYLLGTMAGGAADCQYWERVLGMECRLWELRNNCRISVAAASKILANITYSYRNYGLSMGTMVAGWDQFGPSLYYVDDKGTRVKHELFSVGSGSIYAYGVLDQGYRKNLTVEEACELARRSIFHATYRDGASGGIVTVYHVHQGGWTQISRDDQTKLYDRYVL

Homo sapiens = species on record: Homo sapiens; experiment: To identify inhibition of the IFN signalling (Jak-Stat) pathway via expression of an eGFP reporter gene under the control of an IFN-stimulated response element (ISRE) containing MxA promoter.; assay type: functional; details: 30 µM
[7] = molecular target: T4, Tyrosyl-tRNA synthetase, putative (Trypanosoma cruzi (strain CL Brener)) (UniProt Q4DSP6); experiment: Trypanosoma cruzi tyrosyl tRNA synthetase (TcYRS) _High Tyrosine SOP; assay type: functional; details: 30 µM; further: in the data most compounds retested in dose-response had high values
T4 sequence (whole entry): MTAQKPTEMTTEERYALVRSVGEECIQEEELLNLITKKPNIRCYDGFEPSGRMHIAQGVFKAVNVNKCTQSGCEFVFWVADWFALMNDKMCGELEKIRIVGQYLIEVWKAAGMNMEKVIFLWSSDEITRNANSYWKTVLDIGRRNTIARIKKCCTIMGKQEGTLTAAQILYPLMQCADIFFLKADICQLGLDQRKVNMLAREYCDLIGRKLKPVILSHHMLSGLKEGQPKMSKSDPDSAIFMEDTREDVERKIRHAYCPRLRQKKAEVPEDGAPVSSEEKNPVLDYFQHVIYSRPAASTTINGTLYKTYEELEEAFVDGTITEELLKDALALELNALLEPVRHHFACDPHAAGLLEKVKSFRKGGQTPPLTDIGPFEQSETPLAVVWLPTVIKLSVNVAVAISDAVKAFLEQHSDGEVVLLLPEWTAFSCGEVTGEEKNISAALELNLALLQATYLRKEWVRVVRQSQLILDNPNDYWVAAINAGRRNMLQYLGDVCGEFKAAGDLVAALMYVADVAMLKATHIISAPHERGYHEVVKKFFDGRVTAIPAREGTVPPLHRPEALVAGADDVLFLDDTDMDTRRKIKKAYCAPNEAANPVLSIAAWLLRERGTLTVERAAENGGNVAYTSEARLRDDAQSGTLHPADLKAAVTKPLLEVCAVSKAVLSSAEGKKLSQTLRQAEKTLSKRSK

[8] = molecular target: T4, Tyrosyl-tRNA synthetase, putative (Trypanosoma cruzi (strain CL Brener)); experiment: Trypanosoma cruzi tyrosyl tRNA synthetase (TcYRS) SOP; assay type: functional; details: 30 µM
[9] = molecular target: Chromo domain-containing protein 1 (Saccharomyces cerevisiae (strain ATCC 204508 / S288c) (Baker's yeast)) (UniProt P32657); experiment: ScCHD-1 Enzyme Inhibition Assay; assay type: functional; details: 30 µM; further: in the data most compounds retested in dose-response had high values
Chain of Chromo domain-containing protein 1 (Saccharomyces cerevisiae (strain ATCC 204508 / S288c) (Baker's yeast)) (P32657 whole entry, the tested form may be a part): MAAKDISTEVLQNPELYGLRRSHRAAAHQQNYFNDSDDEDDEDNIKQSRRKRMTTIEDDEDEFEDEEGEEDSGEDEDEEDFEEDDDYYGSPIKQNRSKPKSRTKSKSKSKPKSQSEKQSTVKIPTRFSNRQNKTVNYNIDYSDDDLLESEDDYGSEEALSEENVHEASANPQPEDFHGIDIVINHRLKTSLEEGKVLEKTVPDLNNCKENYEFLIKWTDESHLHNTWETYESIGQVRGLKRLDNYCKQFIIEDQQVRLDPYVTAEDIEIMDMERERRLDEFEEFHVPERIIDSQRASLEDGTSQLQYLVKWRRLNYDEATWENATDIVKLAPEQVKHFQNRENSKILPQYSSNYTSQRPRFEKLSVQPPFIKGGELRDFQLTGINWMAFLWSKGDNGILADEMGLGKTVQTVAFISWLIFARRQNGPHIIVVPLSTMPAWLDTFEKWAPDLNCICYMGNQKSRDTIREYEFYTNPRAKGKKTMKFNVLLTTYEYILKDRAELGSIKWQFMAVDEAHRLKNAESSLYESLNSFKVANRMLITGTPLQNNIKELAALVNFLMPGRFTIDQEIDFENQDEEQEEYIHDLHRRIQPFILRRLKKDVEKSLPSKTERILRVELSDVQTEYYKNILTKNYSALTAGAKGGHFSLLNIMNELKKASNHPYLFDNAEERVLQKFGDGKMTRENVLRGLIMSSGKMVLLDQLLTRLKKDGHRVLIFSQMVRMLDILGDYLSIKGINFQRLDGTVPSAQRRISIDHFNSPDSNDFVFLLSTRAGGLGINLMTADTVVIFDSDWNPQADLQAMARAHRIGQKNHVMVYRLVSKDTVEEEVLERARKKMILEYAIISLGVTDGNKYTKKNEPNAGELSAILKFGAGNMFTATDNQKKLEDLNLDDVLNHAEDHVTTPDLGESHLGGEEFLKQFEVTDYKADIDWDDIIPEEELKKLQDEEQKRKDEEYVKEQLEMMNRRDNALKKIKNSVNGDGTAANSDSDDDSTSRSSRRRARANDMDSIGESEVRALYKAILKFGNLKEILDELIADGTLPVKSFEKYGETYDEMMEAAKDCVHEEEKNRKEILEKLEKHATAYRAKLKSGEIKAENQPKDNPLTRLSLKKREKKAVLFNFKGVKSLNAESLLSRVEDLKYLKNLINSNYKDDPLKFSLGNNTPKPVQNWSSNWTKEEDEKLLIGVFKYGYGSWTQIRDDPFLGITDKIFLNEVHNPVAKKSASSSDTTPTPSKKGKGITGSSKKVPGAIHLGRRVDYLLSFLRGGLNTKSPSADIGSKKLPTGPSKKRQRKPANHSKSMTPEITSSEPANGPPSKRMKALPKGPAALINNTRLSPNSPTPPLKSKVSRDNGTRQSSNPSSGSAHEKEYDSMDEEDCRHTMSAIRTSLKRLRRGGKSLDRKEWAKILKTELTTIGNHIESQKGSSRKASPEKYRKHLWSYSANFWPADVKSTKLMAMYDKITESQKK

Chain of Sialic acid-binding Ig-like lectin 9 (Homo sapiens) (Q9Y336 whole entry): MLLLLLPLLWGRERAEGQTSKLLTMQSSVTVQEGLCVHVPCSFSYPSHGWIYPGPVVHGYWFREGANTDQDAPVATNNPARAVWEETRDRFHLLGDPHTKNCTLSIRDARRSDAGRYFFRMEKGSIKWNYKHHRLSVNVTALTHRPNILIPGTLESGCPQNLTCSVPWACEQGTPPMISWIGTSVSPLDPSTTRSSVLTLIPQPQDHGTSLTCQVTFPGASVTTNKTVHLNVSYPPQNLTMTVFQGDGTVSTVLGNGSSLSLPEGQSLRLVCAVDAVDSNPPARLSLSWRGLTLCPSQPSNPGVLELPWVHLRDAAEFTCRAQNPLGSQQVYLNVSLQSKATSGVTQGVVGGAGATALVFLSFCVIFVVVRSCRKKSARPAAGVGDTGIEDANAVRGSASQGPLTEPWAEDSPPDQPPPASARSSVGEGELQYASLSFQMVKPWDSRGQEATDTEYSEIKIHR
Chain of Protein translocase subunit SecA (Escherichia coli (strain K12)) (P10408 whole entry): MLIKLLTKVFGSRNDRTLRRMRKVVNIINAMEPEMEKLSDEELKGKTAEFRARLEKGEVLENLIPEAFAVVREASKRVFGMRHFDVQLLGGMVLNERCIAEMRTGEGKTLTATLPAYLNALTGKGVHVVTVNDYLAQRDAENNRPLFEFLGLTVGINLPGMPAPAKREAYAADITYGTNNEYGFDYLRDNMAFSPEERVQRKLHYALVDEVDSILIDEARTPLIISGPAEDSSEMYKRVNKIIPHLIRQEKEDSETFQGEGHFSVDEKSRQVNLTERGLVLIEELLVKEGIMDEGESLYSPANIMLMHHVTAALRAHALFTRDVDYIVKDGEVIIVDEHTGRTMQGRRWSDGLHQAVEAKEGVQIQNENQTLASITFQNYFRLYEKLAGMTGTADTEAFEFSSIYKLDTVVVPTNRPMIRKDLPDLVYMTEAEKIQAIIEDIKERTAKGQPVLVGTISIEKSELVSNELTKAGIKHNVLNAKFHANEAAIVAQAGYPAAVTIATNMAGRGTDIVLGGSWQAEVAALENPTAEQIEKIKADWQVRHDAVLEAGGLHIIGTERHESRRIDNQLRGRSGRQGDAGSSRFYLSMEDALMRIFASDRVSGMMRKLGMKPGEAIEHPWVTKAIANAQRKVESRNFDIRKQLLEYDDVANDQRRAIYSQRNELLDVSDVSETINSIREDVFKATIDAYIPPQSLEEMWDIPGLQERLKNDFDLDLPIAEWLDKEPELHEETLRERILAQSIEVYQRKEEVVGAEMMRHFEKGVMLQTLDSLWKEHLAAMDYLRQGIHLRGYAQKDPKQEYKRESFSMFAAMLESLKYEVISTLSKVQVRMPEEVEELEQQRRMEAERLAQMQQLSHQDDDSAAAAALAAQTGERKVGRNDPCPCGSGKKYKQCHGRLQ

Row | Structure (SMILES) | Percent Effect [1] [%] | Percent Effect [2] [%] | Percent Effect [3] [%] | Percent Effect [4] [%] | Percent Effect (Trypanosoma cruzi) [%] | Percent Effect [5] [%] | Percent Effect [6] [%] | Percent Effect (Homo sapiens) [%] | Percent Effect [7] [%] | Percent Effect [8] [%] | Percent Effect [9] [%]
1 | CS(=O)(=O)N[C@@H]1CN(C(=O)c2ccccn2)[C@@H]2CCCO[C@@H]21 | -5.18 | 5.41 | 4.88 | 2.32 | -0.489 | 2.87 | 18.4 | -7.84 | 4.32 | 7.69 | -0.379
2 | Cc1ccc(CN2C[C@@H]3COC[C@H](C(=O)N4CCCCO4)[C@@H]3C2)o1 | -1.82 | 13.3 | 7.57 | 2.5 | 1.57 | -1.17 | 4.32 | 0.512 | 7.45 | 19.2 | -3.93
3 | Cc1cc(NC(=O)NCc2ccccc2OC(F)F)n(C)n1 | 1.45 | 6.33 | 5.29 | -4.29 | -7.69 | 4.09 | 21.3 | 4.53 | 3.12 | 2.53 | -5.23
4 | CC(=O)N1CCCC(c2ccc(Nc3nc(C)cc(C)n3)cn2)C1 (configuration not stated) | -3.24 | 5.33 | 9.18 | 0.842 | -1.18 | 3.5 | -2.2 | 4.23 | 3.19 | 14.1 | -7.25
5 | CC(=O)N1CCN(CC2CCOc3ccccc3C2)CC1 (configuration not stated) | -5.96 | -1.39 | -8.25 | 5.04 | -5.34 | 0.883 | 14.6 | -1.92 | 1.05 | -7.69 | -1.42
6 | Cc1ccc(-c2ncc(C(=O)NCCNC(=O)C(C)C)s2)c(C)c1 | -2.93 | 5.41 | -5.86 | -1.89 | -3.87 | -2 | 2.52 | 15.8 | 4.43 | 11.1 | -8.7
7 | CS(=O)(=O)N1CCc2c(cccc2NC(=O)CC(F)(F)F)C1 | -3.17 | 5.26 | 4.53 | -1.3 | -2.04 | 0 | 11.8 | -9.3 | 4.25 | 10.4 | -6.43
8 | Cc1cc(CNC(=O)C2CCCCN2C(=O)OC(C)(C)C)no1 (configuration not stated) | -4.46 | 2.7 | -5.58 | 0.833 | -2.83 | 0.744 | 1.29 | 4.89 | 3.23 | 13.6 | -3.75
9 | Cc1noc(C)c1CN1C[C@@H]2COC[C@H](C(=O)N3CCCCO3)[C@@H]2C1 | -5.77 | 8 | 8.79 | -0.115 | -5.12 | -1.17 | 7.31 | 3.63 | 6.38 | 8.97 | -0.163
10 | O=C1CCSCC(C(=O)N2CCCC2)N1 (configuration not stated) | -1.89 | 0 | 2.29 | -5.9 | -3.33 | -1.36 | 3.37 | -3.33 | 1.07 | 5 | -1.55
11 | CC(C)n1c(=O)nc2n1C(=O)N(c1ccccc1)C2 | -3.47 | 18.4 | -0.93 | -3.33 | 0.682 | -4.73 | 14.7 | -2.62 | 6.38 | 18.2 | -9.74
12 | COc1c(CNC2CCN(C(=O)C3CC3)CC2)c(C(C)C)nn1C | -4.71 | 21.1 | -4.53 | -2.41 | -4.95 | 1.44 | -0.0846 | 15.4 | 6.4 | 18.5 | -3.47
13 | COC(=O)CCc1c(C)nn(-c2nc(C)cc(=O)[nH]2)c1C | 2.99 | 15.6 | 14.8 | -8.75 | -3.06 | 0.645 | 4.87 | 25.4 | 7.41 | 11.5 | -5.54
14 | CCc1nc(CN2CCCN(c3nccs3)CC2)no1 | -2.88 | 15.6 | -3.3 | -7.59 | -3.93 | 1.78 | 12.5 | 26.3 | 3.88 | 9.76 | -8.02
15 | O=C(c1csc(-c2cccs2)n1)N1CCCC1Cn1cccn1 (configuration not stated) | -3.61 | 10.5 | -6.24 | 3.2 | -3.83 | 1.08 | -4.99 | -2.06 | 3.45 | 6.17 | 0.105
16 | Cc1cc(C)n(CC(=O)N2CCC(NS(=O)(=O)c3ccccc3)CC2)n1 | -0.375 | 13.2 | 4.71 | 6.53 | -1.32 | 0.383 | 4.84 | 15.1 | 1.47 | 7.32 | -3.29
17 | CC(C)Cc1cc(C(=O)N2CCCC(n3cncn3)C2)[nH]n1 (configuration not stated) | -1.38 | 11.4 | 6.88 | -0.206 | 1.33 | 10.1 | 2.4 | 0.485 | 5.21 | 12.7 | -22.3
18 | CN(C)c1ccc(CCNC(=O)C2CCC(=O)N(C3CCCC3)C2)cc1 (configuration not stated) | -4.96 | 8 | 1.17 | 1.11 | -2.04 | 1.56 | 13.1 | 1.03 | 2.73 | 11.1 | -5.65
19 | COc1c(CNC(c2ccc(F)cc2)C(C)(C)C)c(C)nn1C (configuration not stated) | -1.68 | 5.26 | -4.48 | 2.41 | -6.01 | -7.28 | 4.84 | 30.8 | 0.49 | -4.88 | -5.33
20 | CN(C)C(=O)CNC(=O)CCn1ncc2c(Cl)cccc21 | -5.52 | 4 | 2.92 | 1.65 | 3.73 | -7.57 | 14.1 | 16.1 | 2.12 | 7.69 | -12.3
21 | c1ccc(-c2nc(CN3CCCC(Cn4cncn4)C3)co2)cc1 (configuration not stated) | -0.495 | 29.1 | -4 | -3.43 | 1.54 | -5.81 | 18.2 | 14.8 | 6.25 | 10.1 | -13.6
22 | Cn1ncc2c(=O)[nH]c(CN3CCCC3CC3CCCCC3)nc21 (configuration not stated) | -1.58 | 21.1 | -3.55 | 4.78 | 3.83 | 0.719 | 6.85 | 17.1 | 6.4 | 25.9 | -8.17
